# Screening results: PubChem, Center for Chemical Genomics, University of Michigan
# Hits are enriched below; roughly 0.93% of the tested compounds scored in any of these assays.
# HIV TAR-Tat: HIV-1 TAR-Tat binding disruption. z-score (no concentration beside the values). HIV-1 TAR RNA, Tat peptide displacement FRET; stronger effect = higher value. AID 1259389. 100,000 tested, 0.6% active; active means z-score of 3 or more in at least 2 runs
# CDC25B-CDK2 inh: human CDC25B-CDK2/CyclinA binding inhibition | HTRF CDC25B-CDK2/CyclinA binding, anti-His/anti-Flag; stronger effect = higher value | AID 1259370 | z-score (concentration not given with the values) | 94,000 tested, 0.72% active; in the data active means z-score above about 3.2
# * marks the source's active call; other numbers are inactive results; . = no result given.
SMILES,HIV TAR-Tat,CDC25B-CDK2 inh
O=C(NCc1ccco1)c1ccc2nc(-c3cccs3)c(-c3cccs3)nc2c1,-0.7,.
O=C(O)c1cccc(O)c1O,9.56*,.
CSc1cccc(NC(=O)CSc2nc(-c3ccc(Cl)cc3)nc3cc(=O)[nH]n23)c1,18.1*,.
O=C(Cc1ccc(NC(=O)N2CCSc3ncccc32)cc1)Nc1ccc(Br)cc1,0.53,16.1*
CC(=C/C(=O)O)/C(=C\c1cccnc1)C(=O)O,.,-1.3
Oc1ccc(-c2nc(-c3cccs3)c(-c3cccs3)[nH]2)cc1,-0.61,19.1*
COC(=O)c1c(N)sc2c1CC(C)(C)OC2,-0.5,-1.12
COC(=O)c1cnn2c1NCN(Cc1cccs1)C2,0.37,-1.27
CN1CCc2cc(NC(=O)Nc3cccnc3)ccc21,.,22.8*
CCc1ccc(-c2cc(C)no2)cc1S(=O)(=O)N1CCOc2ccc(Cl)cc21,-0.25,.
CC(C)c1ccc(C2CC(=O)N3CN(Cc4ccco4)CSC3=C2C#N)cc1 (configuration not stated),-0.71,-0.56
Nc1ccc(-c2nc3c(Cl)c(N)ccc3[nH]2)cc1,3.7*,-7.51
Cn1c(=O)[nH]c2nnc(-c3ccc4c(c3)OCO4)nc2c1=O,-0.58,-1.33
O=C1C=CC2=C3c4cc(O)c(O)cc4CC3(O)COC2=C1O (configuration not stated),19.6*,.
CC1O[P+]2(OC1C)OC(C)C(C)O2 (configuration not stated),.,5.15*
CC(=O)N(CCN(C)C)c1nc2c(F)cccc2s1,1.89,.
Cc1cccc(CSc2nc3c(c(=O)[nH]2)C(c2ccccc2OC(C)C)CC(=O)N3)c1 (configuration not stated),1.44,-0.35
O=C(CC1(O)C(=O)N(CCCc2ccccc2)c2ccccc21)c1cccc(Br)c1 (configuration not stated),0,-0.48
Cc1cc(C)n(-c2nc3c(c(=O)n2CC(=O)N2CCc4ccccc42)CCCC3)n1,0.98,.
CC(=O)/C(C=Nc1cc(C)on1)=C(\C)O,.,0.94
CCOc1ccc(OCC)c(NS(=O)(=O)c2ccc(-c3cc(C)no3)s2)c1,1.16,.
O=C(CSc1nc2ccccc2nc1N1CCCC1)Nc1ccc(Br)cc1,0.93,-2.4
Cc1c(C(=O)O)sc2ncnc(Nc3ccc(F)c(Cl)c3)c12,20.2*,.
COc1cc(-c2coc3cc(OCc4ccccc4)c(OC)c(O)c3c2=O)cc(OCc2ccccc2)c1OC,25.8*,.
O=C(/C=C/c1cccnc1)c1ccc[cH-]1.[Fe+2].c1cc[cH-]c1,.,14.9*
SMILES,HIV TAR-Tat,CDC25B-CDK2 inh
N#CC1=C2SCN(Cc3ccco3)CN2C(=O)CC1c1cccc(OCc2ccccc2)c1 (configuration not stated),-1.2,3.42*
COC(=O)c1sc(SC)c(-c2ccn(C(=O)c3ccc(Cl)cc3)n2)c1C,.,-1.29
CC1CCN(c2cc(C(=O)O)c3cc(N)ccc3n2)CC1,-6.16,.
COc1ccc(Nc2ncnc3sc(C(=O)O)c(C)c23)c(OC)c1,2.33,.
COc1ccc(-c2cnc(C)o2)cc1S(=O)(=O)Nc1ccc(C(C)C)cc1,1.28,.
C[C@]12C=CC(=O)C=C1CC[C@@H]1C2=CC[C@]2(C)[C@@H](C(=O)CN3CCN(c4cc(N5CCCC5)nc(N5CCCC5)n4)CC3)CC[C@@H]12,-6.56,-1.92
CC(C)Cn1cc(NC(=O)Nc2ccc(Br)cc2F)c2ccccc2c1=O,-0.05,14.5*
O=C(c1cccs1)C(O)c1cccs1 (configuration not stated),-0.77,13.1*
Cc1ccc(N2CSC3=C(C#N)C(c4ccccc4)CC(=O)N3C2)cc1Cl (configuration not stated),-5.66,5.59*
CCN1C(=O)C(O)(CC(=O)c2ccc(F)cc2)c2ccccc21 (configuration not stated),-0.4,-0.32
O=C1CCCC2=C1C(c1ccco1)N(C(=O)CSc1ccc(Cl)cc1)c1ccccc1N2 (configuration not stated),1.27,.
COc1ccc2c(c1)c(=O)oc1cc3oc(C)c(-c4ccccc4)c3cc12,-1.61,-1.6
Cc1nc(-c2cccs2)c(CC(=O)N2CCCC2)s1,-0.62,-1.27
CCOC(=O)c1noc2nc(C)nc(Nc3cccc(C)n3)c12,0.9,.
O=C(O)c1ccccc1-c1c2ccc3cc(O)ccc3c2oc2c1ccc1cc(=O)ccc12,25*,-0.05
Clc1ccccc1/C=C/c1nn2c(-c3ccncc3)nnc2s1,0.36,-0.92
Cc1ccc(S(=O)(=O)Nc2ccc3c(c2)ncn3-c2ccccc2)cc1,.,-0.26
COC(=O)c1ccc(Nc2nncc(=O)[nH]2)cc1,0.52,6.29*
COc1cccc(C2CC(=O)N3CN(c4ccc(OC)c(OC)c4)CSC3=C2C#N)c1 (configuration not stated),-1.75,7.51*
O=C(COc1ccc(Br)cc1)Nc1ccc(-n2cnnn2)cc1,2.12,-0.52
CN(C)CCNc1ncnc2c1cnn2-c1cccc(Cl)c1,-0.22,.
Cc1c(C(=O)O)sc2ncnc(NCc3ccc4c(c3)OCO4)c12,5*,.
O=C(NCCN1CCNC1=O)c1ccc2nccnc2c1,.,-0.68
CCOc1ccc(-c2cc(C(=O)O)c3cc(Br)ccc3n2)cc1,1.9,-2.38
O=C(c1cccc(CN2CCN(c3nc(-c4ccccc4)ns3)CC2)c1)N1CCC(O)CC1,.,-2.08
SMILES,HIV TAR-Tat,CDC25B-CDK2 inh
CC(C)OC(=O)C(C(=O)C(F)(F)F)c1cc(NS(=O)(=O)c2ccccc2)c2ccccc2c1O (configuration not stated),.,-0.59
Cc1nc(SCCCOc2ccccc2)cc(-c2ccccc2)n1,-0.01,-0.71
Cc1c(C(=O)Nc2ccc3c(c2)OCCO3)sc2ncn(CC(=O)N3CC(C)CC(C)C3)c(=O)c12 (configuration not stated),2.06,.
COc1cc2c(NC3CCN(C)CC3)nc(N3CCCN(C)CC3)nc2cc1OCCCN(C)C,12.4*,.
N#CC1=C2SCN(Cc3ccccc3)CN2C(=O)CC1c1cccs1 (configuration not stated),-0.52,5.21*
O=C(NCc1cccs1)C1(NS(=O)(=O)c2cccc3cccnc23)CCCCC1,-0.12,.
CNC[C@H](O)c1ccc(O)c(O)c1,.,-1.71
Cc1nc2nc(-c3ccco3)[nH]n2c(=O)c1Cc1ccccc1,1.08,12.6*
O=C(NCc1ccco1)c1ccc2c(=O)[nH]c3c(C(=O)NC4CCCC4)sc(=S)n3c2c1,15.7*,.
CC(C)CCNC(=O)c1c[nH]c2ccc(S(=O)(=O)N3CCC4(CC3)OCCO4)cc2c1=O,.,-1.56
Cc1cccc(NC2CS(=O)(=O)CC2O)c1 (configuration not stated),2.35,0.94
O=C(Cn1c(=O)c2cccn2c2cccnc21)N1CCOCC1,-0.99,.
O=C(O)c1cc(-c2ccco2)nc2ccc(Br)cc12,6.36*,.
O=C1C[C@@H](c2ccccc2)Oc2cc(O)cc(O)c21,1.88,.
O=c1c(O[C@@H]2O[C@H](CO)[C@H](O)[C@H](O)[C@H]2O)c(-c2ccc(O)c(O)c2)oc2cc(O)cc(O)c12,27.2*,.
CC1=Nc2cc(C(=O)N3CCCC3)ccc2Sc2ccc(C)cc21,-0.1,1.28
CCN1C(=O)c2cccc3c(S(=O)(=O)NC(Cc4ccccc4)C(=O)O)ccc1c23 (configuration not stated),1.1,-0.79
CC(C)OC(=O)Cn1c2ccccc2c2nc3ccccc3nc21,2.86,-1.43
Cc1cc2c(cc3c(SCC(=O)Nc4ccccc4F)nncn32)o1,0.66,.
COc1cccc(OC)c1C(=O)NN,.,-2.14
Nc1cc(S(=O)(=O)O)c(N)c2c1C(=O)c1ccccc1C2=O,.,-2.42
CC1CCC2C(=O)N(c3ccc(N4C(=O)C5CCC(C)CC5C4=O)cc3)C(=O)C2C1 (configuration not stated),0.05,-0.13
